Assay results as given in PubChem BioAssay AID504796 (The Scripps Research Institute Molecular Screening Center, 2011).
The list shows a part of the results. Values without a mark were called inactive. Active and inactive are the calls of the source. Cut-off read from the data, not from the text of the source: active = activation above about 20%; inactive = the rest.

Assay: fluorescence polarization artefacts, biochemical, artefact control for PKA-R2B activator project (AID 504796);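 note: Cy5 labelled IP20 peptide probe with compound but no PKA protein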
Details: FP artifact counterscreen, at 11.4 µM, active compounds read high

Row | SMILES | activation
1 | O=C(CN(C(=O)CCC(=O)Nc1nccs1)c1ccc(F)cc1)NCc1ccc2c(c1)OCO2 | -1.45%
2 | CCCC(=O)Nc1ncnc2c1ncn2[C@@H]1O[C@@H]2OP(=O)(O)OC[C@H]2[C@H]1OC(=O)CCC | 0.15%
3 | O=C(O)C1=C(C(=O)O)C2CCC1C2 | 5.92%
4 | COc1ccc(CC(NC(C)=O)C(=O)NC2CCN(C(=O)c3ccc(Cl)cc3)CC2)cc1 (stereo not drawn) | 3.95%
5 | CC(C)(C)c1nnc(N/N=C/c2ccc(O)cc2)n(N)c1=O | 1.05%
6 | COc1cccc(Nc2nnc(SCC(=O)N3CC(C)OC(C)C3)s2)c1 (stereo not drawn) | 1.43%
7 | N#Cc1ccccc1CN1C(=O)S/C(=C/c2cccn2-c2cccc(C(=O)O)c2)C1=O | 19.3% (active)
8 | O=C(CCCN1C(=O)c2cccc3cccc(c23)C1=O)N1CCN(Cc2ccc3c(c2)OCO3)CC1 | 1.66%
9 | CC(C)(C)c1ccc(C(=O)N2CCC(C(=O)N3CCCCC3)CC2)cc1 | 4.67%
10 | O=C(CNC(=O)c1ccccc1)NCC(=O)OCC(=O)c1ccccc1 | 9.84%
11 | O=S(=O)(NCCNS(=O)(=O)c1ccccc1)c1ccccc1 | 4.68%
12 | COc1ccc(C/C(C)=N/NC(=O)c2ccncc2)cc1 | 1.96%
13 | COc1ccc([N+](=O)[O-])cc1C1NN=C(c2cccc3ccccc23)S1 (stereo not drawn) | 4.38%
